Among the data in PubChem BioAssay (NCI) are growth values, retold here.

The structures appear in SMILES notation. Compounds without any hit were thinned out: in the full panel of roughly 83,000, 20% have a hit.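 Plates (96-well) were seeded with cells, treated with compound at one concentration, and incubated for 48 hours before percent growth was determined.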 A number with no mark means an inactive call. Activity calls are given as the source filed them. How the source made its calls: active means growth percent below 10; inactive means the rest.

Test systems include HCT-15 colon; HT29 colon; SNB-75 CNS; SNB-19 CNS; U251 CNS; PC-3 prostate; SK-MEL-5 melanoma; UACC-62 melanoma; LOX IMVI melanoma; SK-MEL-2 melanoma; EKVX NSCLC; SN12C renal; UO-31 renal; TK-10 renal; ACHN renal; CAKI-1 renal; A498 renal; CCRF-CEM leukemia; MOLT-4 leukemia; SK-MEL-28 melanoma.
Test in all cases: NCI-60 one-dose screen, 48 h (100 = growth as untreated, 0 = no growth, -100 = all killed)
Holding throughout (details): 10 µM unless noted

As to `COc1ccc(-c2cnc3ccccc3n2)cc1`, the growth was 99.9% in the experiment on HCT-15 colon; 118% with HT29 colon; 72.4% in the experiment on SNB-75 CNS; 93.6% in the experiment on SNB-19 CNS; 86.3% in the experiment on U251 CNS; 98% in the experiment on PC-3 prostate. For the same compound, the growth in the experiment on SK-MEL-5 melanoma is 101%; with UACC-62 melanoma it was 91.6%; with LOX IMVI melanoma, 101%; in the experiment on SK-MEL-2 melanoma, 112%; in the experiment on EKVX NSCLC, 88.2%; in the experiment on SN12C renal it was 93.7%. The growth is 81.9% with UO-31 renal; 91.3% in the experiment on TK-10 renal; 97.9% in the experiment with ACHN renal; 84.4% in the experiment on CAKI-1 renal; 95% with A498 renal; 97.4% with CCRF-CEM leukemia. Moreover, in the experiment on MOLT-4 leukemia, the growth is 103%.

In the case of `Cc1cc(-c2cc(C)c(N)cc2C)c(C)cc1N`, the growth with HCT-15 colon is 73%; in the experiment with HT29 colon it was 99%; with SNB-75 CNS, 101%; with SNB-19 CNS, 85.2%; with U251 CNS, 71.8%; in the experiment on PC-3 prostate, 80.5%. Also, the growth with SK-MEL-5 melanoma is 81.6%; in the experiment with UACC-62 melanoma, 75.8%; with LOX IMVI melanoma, 75.6%; in the experiment on SK-MEL-2 melanoma, 90.5%; in the experiment on EKVX NSCLC it was 115%; with SN12C renal, 89.9%. Further, the growth with UO-31 renal is 78.7%; with TK-10 renal, 101%; in the experiment on ACHN renal it was 92.8%; in the experiment with CAKI-1 renal it was 87.3%; in the experiment on A498 renal it was 105%; in the experiment on CCRF-CEM leukemia, 89.8%. Further, the growth in the experiment with MOLT-4 leukemia is 100%.

In the case of `COc1cc2cc(Oc3ccc(NC(=O)Nc4ccc(F)c(C(F)(F)F)c4)cc3)c(C)nc2cc1OCCN1CCOCC1`, the growth is 13.6% with HCT-15 colon; 8.41% (active) with HT29 colon; 51.6% with SNB-75 CNS; 25.1% in the experiment on SNB-19 CNS; 13.6% in the experiment on U251 CNS; 5.95% (active) with PC-3 prostate. Also, the growth was -37.6% (active) with SK-MEL-5 melanoma; 33.9% with UACC-62 melanoma; 12.8% in the experiment with LOX IMVI melanoma; 43.1% with SK-MEL-28 melanoma; 16.2% with EKVX NSCLC; 11.6% in the experiment with SN12C renal. Moreover, the growth in the experiment with UO-31 renal is 30.1%; with TK-10 renal, 35.1%; in the experiment on ACHN renal it was 9.37% (active); in the experiment on CAKI-1 renal, 25.8%; with CCRF-CEM leukemia, 5.44% (active); with MOLT-4 leukemia it was 0.0203% (active).

With `O=c1c2cc(F)ccc2sc2c(N3CCNCC3)nc3ccc(F)cc3c12`, the growth is -66.4% (active) in the experiment on HCT-15 colon; -41.2% (active) in the experiment with HT29 colon; 53.9% in the experiment on SNB-75 CNS; 57% in the experiment on SNB-19 CNS; -56.2% (active) in the experiment on U251 CNS; 32% in the experiment with PC-3 prostate. For the same compound, the growth in the experiment on SK-MEL-5 melanoma is 81.5%; in the experiment on UACC-62 melanoma it was 0.994% (active); in the experiment on LOX IMVI melanoma, -98.5% (active); in the experiment on SK-MEL-28 melanoma, 27.9%; with EKVX NSCLC, 66.4%; in the experiment on SN12C renal it was 54.2%. Further, the growth in the experiment with UO-31 renal was 31.8%; in the experiment with TK-10 renal, 26.6%; with ACHN renal, -41.6% (active); in the experiment with CAKI-1 renal it was -96.9% (active); in the experiment with CCRF-CEM leukemia, -12.1% (active); with MOLT-4 leukemia, -36.5% (active).

As to `COc1ccc(C(=O)/C=C/c2sc(Cl)nc2Cl)cc1`, the growth is 13.1% in the experiment with HCT-15 colon; 31.9% in the experiment with HT29 colon; 50.9% in the experiment on SNB-75 CNS; 68.9% with SNB-19 CNS; 16.5% in the experiment with U251 CNS; 52.3% with PC-3 prostate. Besides, the growth in the experiment on SK-MEL-5 melanoma was -39.1% (active); in the experiment with UACC-62 melanoma, 58.8%; in the experiment with LOX IMVI melanoma it was -49.9% (active); in the experiment on SK-MEL-28 melanoma, 53.2%; in the experiment on EKVX NSCLC, 65.2%; with SN12C renal, 18%. Moreover, the growth is 51.9% with UO-31 renal; 104% with TK-10 renal; -44.5% (active) in the experiment on ACHN renal; 27.4% in the experiment with CAKI-1 renal; 93.2% in the experiment with A498 renal; 12.3% in the experiment on CCRF-CEM leukemia.

Turning to `O=C(O)C(c1ccccc1)N1C(=O)CSC1=S` (centres undefined), the growth in the experiment with HCT-15 colon was 103%; in the experiment on HT29 colon it was 106%; in the experiment with SNB-75 CNS, 72.8%; in the experiment with SNB-19 CNS it was 102%; in the experiment with U251 CNS, 96.4%; in the experiment with PC-3 prostate, 101%. In addition, the growth is 102% in the experiment with SK-MEL-5 melanoma; 97.7% in the experiment on UACC-62 melanoma; 97.2% in the experiment on LOX IMVI melanoma; 99.5% with SK-MEL-28 melanoma; 98% in the experiment with EKVX NSCLC; 97% in the experiment on SN12C renal. The growth with TK-10 renal was 95.7%; in the experiment on ACHN renal it was 102%; with CAKI-1 renal, 89.3%; in the experiment on A498 renal it was 83.9%; with CCRF-CEM leukemia, 105%; in the experiment on MOLT-4 leukemia it was 99.9%.

For the compound `COc1cc(C(=O)N/N=C/c2cc3cc(OCc4ccccc4)ccc3nc2OC)cc(OC)c1OC`, the growth in the experiment on HCT-15 colon is 80.3%; with HT29 colon, 82.9%; with SNB-75 CNS it was 77.7%; in the experiment with SNB-19 CNS, 90.3%; in the experiment with U251 CNS, 84.8%; in the experiment with PC-3 prostate it was 68.1%. Further, the growth in the experiment on SK-MEL-5 melanoma was 63.7%; with UACC-62 melanoma it was 84.3%; in the experiment with LOX IMVI melanoma, 81.9%; in the experiment with SK-MEL-28 melanoma, 100%; in the experiment with SK-MEL-2 melanoma it was 85.4%; in the experiment with EKVX NSCLC, 85.4%. Moreover, the growth is 87.9% in the experiment on SN12C renal; 72.1% with TK-10 renal; 95.2% in the experiment with ACHN renal; 98.2% in the experiment on CAKI-1 renal; 95.6% in the experiment on A498 renal; 65.9% with CCRF-CEM leukemia. In addition, in the experiment on MOLT-4 leukemia, the growth is 62.5%.

With `Cc1cccc2c3c(sc12)C(c1ccc(Cl)cc1)C(C#N)=C(N)O3` (centres undefined), the growth with HCT-15 colon was 10.3%; with HT29 colon, 6.24% (active); in the experiment on SNB-75 CNS, 4.24% (active); with SNB-19 CNS, 27.6%; with U251 CNS, 27.2%; in the experiment with PC-3 prostate, 16.2%. Moreover, the growth is 27.1% with SK-MEL-5 melanoma; 17.6% in the experiment with UACC-62 melanoma; 18.4% in the experiment with LOX IMVI melanoma; 58.6% in the experiment with SK-MEL-28 melanoma; 44.5% with EKVX NSCLC; 25.2% in the experiment with SN12C renal. The growth was 71.7% in the experiment with TK-10 renal; 25.2% in the experiment on ACHN renal; 8.51% (active) in the experiment on CAKI-1 renal; -6.58% (active) in the experiment with A498 renal; 13.2% with CCRF-CEM leukemia; 11.9% with MOLT-4 leukemia.

As to `CCOC(=O)c1sc2ncc(-c3ccc(OC)cc3)n2c1C`, the growth with HCT-15 colon was 90.2%; in the experiment on HT29 colon, 102%; in the experiment on SNB-75 CNS, 92%; in the experiment on SNB-19 CNS it was 92.4%; in the experiment on U251 CNS, 105%; with PC-3 prostate, 92.1%. The growth in the experiment on SK-MEL-5 melanoma is 94.3%; in the experiment on UACC-62 melanoma, 78.6%; in the experiment with LOX IMVI melanoma, 93.4%; in the experiment on SK-MEL-28 melanoma, 106%; with SK-MEL-2 melanoma it was 103%; in the experiment on EKVX NSCLC, 94.8%. Besides, the growth is 92.1% in the experiment on SN12C renal; 156% in the experiment with TK-10 renal; -100% (active) in the experiment with ACHN renal; 107% in the experiment with A498 renal; 94.6% in the experiment on CCRF-CEM leukemia.
